Data on 63 molecules can be found in PubChem BioAssay AID2685 (National Center for Advancing Translational Sciences (NCATS), 2010).

The campaign covered roughly 320,000 compounds. About 2,100 (0.66%) were called active. Roughly 53% stayed inconclusive and do not appear here. Calls come from the whole dose curve; as a rule, active = well fitted inhibition curve with a large enough effect in the signal ratio, with a control signal flat (not every such curve was filed as active); inconclusive = small, poorly fitted or top-dose-only effect, or effect the other way, or a change in a side signal; inactive = flat fitted curve, though single readings scatter; the % refers to the signal ratio. This excerpt belongs to a sample that is enriched for actives.
Potency is the fitted concentration of half-maximal effect.

The test can be described thus: qHTS Assay for Lipid Storage Modulators in Drosophila S3 Cells.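 For cell number change: cells counted by Cell Tracker Red CMTPX staining in the red channel.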 For lipid storage change, negative = inhibition: % is set by controls: 0 for no effect and ±100 for the full control effect. Particulars: BODIPY lipid droplet fluorescence, 18-24 h, cells fed with added oleic acid; cell number change: measured here: cell count max response; series mostly up to 46.1 µM; lipid storage change, negative = inhibition: at the top concentration. In short, it runs like this: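 Drosophila S3 cells got compounds at several concentrations plus oleic acid (400 uM solution). Laser-scanning cytometry with 488 nm excitation read lipid droplets at 500-530 nm and cells at 575-640 nm. Percent activity was relative to 20 uM Triacsin C.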
Consider `N#Cc1cccc(NC(=O)COC(=O)CCc2ccc(S(=O)(=O)N3CCOCC3)cc2)c1`, for which the “lipid storage change, negative = inhibition” value is 7.64% (inactive) and the cell number change worked out at 0.933%.

With `CC(C)(C)c1ccc(/C=C(\C#N)C(=O)Nc2ccccn2)cc1`, the molecule was classed as inactive and the cell number change was found to be 9.55%.

Turning to `CCOc1ccc(NC(=O)CSc2nc(=O)n(Cc3cccnc3)c3c2CCC3)cc1`, the outcome is “inactive [at 0.0737 µM]”.

In the case of `CN(C)S(=O)(=O)c1ccc(C(=O)Oc2coc(CSc3ncccn3)cc2=O)cc1`, the “lipid storage change, negative = inhibition” value was -6.42% (inactive) and the cell number change is 6.85%.

Consider `Cc1cccc(NC(=O)CSc2nc3ccccc3o2)c1`, for which the outcome was inactive.

As for `O=C1/C(=N\S(=O)(=O)c2cccs2)C([n+]2ccccc2)=C([O-])c2ccccc21`, the Potency was 20.6 µM (active) and the cell number change was -19.9%.

Consider `CCOC(=O)C(N)CSC1CC(=O)N(c2ccc(C(=O)OC)cc2)C1=O` (configuration not stated), for which the “lipid storage change, negative = inhibition” value was 25.9% (inactive) and the cell number change was 8.08%.

As to `CCOC(=O)C1CCN(Cc2ccc(OC)c(OCc3ccccc3)c2)CC1`, the “lipid storage change, negative = inhibition” value is -14.2% (inactive) and the cell number change is -8.13%.

`CC(=O)Nc1ccc(NC(=O)COC(=O)/C=C/c2ccc3c(c2)OCO3)cc1`: the Potency was 5.17 µM (active) and the cell number change was -1.06%.

`O=C(C1=C(O)C(=O)N(CCN2CCOCC2)C1c1ccc(F)cc1)c1cccs1` (configuration not stated): the Potency was 18.4 µM (active) and the cell number change was -5.07%.

As for `O=[N+]([O-])c1cccc(S(=O)(=O)NCCc2ccccc2)c1`, the outcome was inactive and the cell number change was found to be -15.1%.

As for `CC1(C)Cc2c(cnn2-c2ccccc2)C(NC(=O)C2(C(N)=O)CC2)C1` (configuration not stated), the “lipid storage change, negative = inhibition” value was -9.11% (inactive) and the cell number change came out at 8.69%.

Take `CC(C)(CO)N=C1NS(=O)(=O)c2cc([N+](=O)[O-])ccc21`: the “lipid storage change, negative = inhibition” value is 0.321% (inactive) and the cell number change amounted to 2.18%.

Consider `CC1(C(=O)OCc2cc(=O)n3cc(Br)ccc3n2)CC1(Cl)Cl` (configuration not stated), for which the “lipid storage change, negative = inhibition” value was 28.5% (inactive) and the cell number change is 20.1%.

`CN1/C(=C/C=C(C#N)C#N)C(C)(C)c2ccccc21`: the Potency is 7.31 µM (active) and the cell number change is 7.31%.

As to `Cc1ccc(S(=O)(=O)N2CCC(C(=O)N[C@@H](C)C(=O)NCCc3ccccc3)CC2)cc1`, the “lipid storage change, negative = inhibition” value was 11.5% (inactive) and the cell number change came out at 4.36%.

As to `C[N+]1(C)CC2([N+](=O)[O-])CC=C(Oc3ccccc3)C([N+](=O)[O-])(C2)C1` (configuration not stated), the “lipid storage change, negative = inhibition” value was -9.09% (inactive) and the cell number change came out at -16.8%.

For `CCOC(=O)c1c2ccccc2[n+]([O-])n1CCO`, the Potency was 18.4 µM (active) and the cell number change was -10.4%.

Regarding `O=S1(=O)CC/C(=N\O)c2ccccc21`, the “lipid storage change, negative = inhibition” value was 5.13% (inactive) and the cell number change is 0.644%.

Turning to `Cc1cc(N2CCOCC2)n2ncc(-c3ccccc3)c2n1`, the molecule was called inactive and the cell number change was -5.35%.

For the molecule `CC(=O)N1c2ccc(S(=O)(=O)N(C)CC(=O)NC3CCCCC3C)cc2CC1C` (configuration not stated), the outcome was inactive.

Regarding `CC(=O)CCC(=O)NC1CCCc2c1cnn2-c1ccc(C(C)(C)C)cc1` (configuration not stated), the Potency was 10.3 µM (active) and the cell number change came to -14.2%.

In the case of `O=C1C(Cl)=C(Nc2ccccc2)C(=O)c2ccccc21`, the “lipid storage change, negative = inhibition” value is -20.8% (inactive) and the cell number change was -30.2%.

Turning to `O=C(c1ccncc1)N1CCN(C2CCCCC2)CC1`, the “lipid storage change, negative = inhibition” value is -5.89% (inactive) and the cell number change was 9.31%.

As for `CCN(CC)CCNC(=O)CCn1nc(-c2ccc(Cl)cc2)ccc1=O`, the “lipid storage change, negative = inhibition” value is -4.06% (inactive) and the cell number change was determined as 9.34%.

For `Cn1cc(C(=O)N/N=C/c2c(O)ccc3ccccc23)ccc1=O`, the “lipid storage change, negative = inhibition” value was 17% (inactive) and the cell number change was determined as -26.3%.

Consider `O=C(CSc1nc(-c2ccc(F)cc2)nc2c1Cc1ccccc1O2)Nc1ccc(C(=O)O)cc1`, for which the “lipid storage change, negative = inhibition” value was 4.47% (inactive) and the cell number change is -7.56%.

On to `CCCn1c(=N)n(CC(=O)OCC)c2ccccc21`, for which the molecule was classed as inactive and the cell number change is 13.2%.

As to `C=CCN(Cc1nc(-c2ccccc2)no1)C(=O)c1ccoc1C`, the “lipid storage change, negative = inhibition” value is -4.28% (inactive) and the cell number change is 33.5%.

Take `O=C(Cn1cnc2ccccc2c1=O)NCCC(=O)Nc1ccc(F)cc1`: the “lipid storage change, negative = inhibition” value is -9.21% (inactive) and the cell number change was 20.1%.

As for `CC(C)c1onc(C(=O)N2CCCCCC2)c1[N+](=O)[O-]`, the “lipid storage change, negative = inhibition” value was -5% (inactive) and the cell number change was -15.8%.

Consider `COc1ccc(S(=O)(=O)N2CCCCC2)cc1NC(=O)CSc1nccn1C`, for which the “lipid storage change, negative = inhibition” value is -17.8% (inactive) and the cell number change was -6.22%.

`COC(=O)c1sccc1S(=O)(=O)NC(C)c1cnn(-c2ccc(OC)cc2)c1C` (configuration not stated): the “lipid storage change, negative = inhibition” value is -6.72% (inactive) and the cell number change is 19.6%.

With `CC(=O)Nc1cccc(NC(=O)C(C)N2c3cccc4cccc(c34)S2(=O)=O)c1` (configuration not stated), the molecule was called inactive and the cell number change came to 20.8%.

For the molecule `Fc1ccccc1C(c1nnnn1C1CCCC1)N1CCN(Cc2ccccc2)CC1` (configuration not stated), the outcome was inactive and the cell number change came to -15.7%.

With `Cn1cc(CCC(=O)N2CCCC(CCC(=O)NCc3ccccc3F)C2)cn1` (configuration not stated), the “lipid storage change, negative = inhibition” value was 6.07% (inactive) and the cell number change was 3.88%.

With `Cc1nnc(SCC(=O)NNC(=O)c2ccccc2)n1-c1ccccc1`, the “lipid storage change, negative = inhibition” value is -11.8% (inactive).

For `COc1cc(C(c2c(C)[nH][nH]c2=O)c2c(C)[nH][nH]c2=O)ccc1OS(=O)(=O)c1ccccc1`, the “lipid storage change, negative = inhibition” value is 16.7% (inactive) and the cell number change came out at -3.94%.

For the molecule `CSc1ccc(CN2CCCC(N3CCN(c4ccccc4)CC3)C2)cc1` (configuration not stated), the “lipid storage change, negative = inhibition” value was 12.6% (inactive) and the cell number change was -9.94%.

As to `COc1cccc(C(=O)OC2CCCN(C)C2)c1` (configuration not stated), the Potency was 23.1 µM (active) and the cell number change is -20.8%.

As to `Nc1c(Cl)c(Cl)nc(C(=O)OCC(=O)NC2CCCCC2)c1Cl`, the Potency is 9.2 µM (active) and the cell number change was -8.54%.

On to `CCOC(=O)C(C)(C)N(Cc1ccc(C)cc1)S(=O)(=O)c1ccc(Cl)c([N+](=O)[O-])c1`, for which the molecule was called inactive and the cell number change came to -25.3%.

Regarding `C/C(CC(=O)Nc1cccc(C(F)(F)F)c1)=N\NC(=O)c1ccncc1`, the Potency was 4.61 µM (active) and the cell number change is -7.89%.

Turning to `COc1ccccc1CN1CCN(C(CC(C)C)c2nnnn2Cc2cccs2)CC1` (configuration not stated), the molecule was called inactive.

Regarding `COC(=O)CCC(=O)NN1C(=O)c2ccccc2C1=O`, the “lipid storage change, negative = inhibition” value was -14.5% (inactive) and the cell number change is 9.79%.

In the case of `CC(=C/c1ccco1)/C=N/NC(=O)c1nnn(-c2nonc2N)c1CN(C)C`, the call was inactive.

As for `COc1ccc(CNC(=O)C2(c3ccc(Cl)cc3)CC2)cc1`, the “lipid storage change, negative = inhibition” value was 19.7% (inactive) and the cell number change turned out to be 15.2%.

Consider `CCCCn1nc2cc(C(=O)N[C@H](C)C3CCCCC3)ccc2c1OCC`, for which the “lipid storage change, negative = inhibition” value is -0.499% (inactive) and the cell number change is -12%.

`COc1cc(-c2nnc(SC(C)C(=O)Nc3c(C)n(C)n(-c4ccccc4)c3=O)o2)cc(OC)c1OC` (configuration not stated): the Potency was 25.9 µM (active) and the cell number change came to -15.3%.

In the case of `Cc1ccccc1NC(=O)NC1(C(=O)NCCCN2CCOCC2)CCCCC1`, the “lipid storage change, negative = inhibition” value is -7.96% (inactive) and the cell number change is -17.7%.

On to `Cc1c(C(=O)Nc2ccc(OC(F)(F)F)cc2)sc2nc3n(c(=O)c12)CCC3`, for which the “lipid storage change, negative = inhibition” value was -11.7% (inactive) and the cell number change is 2.69%.

`COCCNC(=S)Nc1ccc(S(=O)(=O)Nc2ncccn2)cc1`: the “lipid storage change, negative = inhibition” value was 6.38% (inactive).

As to `CC(NC(=O)C1CCC1)c1ccccc1` (configuration not stated), the molecule was called inactive.

For the molecule `Cc1ccc(N=Nc2c(O)[nH]c3ccc(F)cc23)cc1`, the Potency is 9.2 µM (active) and the cell number change was 2.25%.

Turning to `COc1cc(C(=O)Nc2ccc(C)cn2)ccc1OCC(=O)N1CCOCC1`, the Potency is 20.6 µM (active) and the cell number change worked out at 5.26%.

Consider `COC(=O)c1ccc(S(=O)(=O)N2CCCN(Cc3cccc(Br)c3F)CC2)n1C`, for which the “lipid storage change, negative = inhibition” value was 25.4% (inactive).

As for `CCOC(=O)[C@H]1[C@H]2COc3ccccc3[C@@H]2N2C(=O)c3ccc(Cl)cc3NC(=O)[C@@]12C`, the “lipid storage change, negative = inhibition” value is -24.5% (inactive) and the cell number change is -18.8%.

In the case of `Cc1cc(=O)oc2cc(Oc3ccc([N+](=O)[O-])cc3[N+](=O)[O-])ccc12`, the Potency was 20.6 µM (active) and the cell number change was -13.4%.

On to `COc1ccc2[nH]cc(CCNS(=O)(=O)c3ccc(F)cc3)c2c1`, for which the “lipid storage change, negative = inhibition” value is -4.21% (inactive) and the cell number change was found to be -14.3%.

Take `FC(F)(F)c1cccc(-c2ccn3ncnc3n2)c1`: the “lipid storage change, negative = inhibition” value was 8.44% (inactive) and the cell number change is 16.1%.

In the case of `Cn1c(/N=C/c2c[nH]c3ccccc23)nc2ccccc21`, the “lipid storage change, negative = inhibition” value is 3.33% (inactive) and the cell number change was -13.5%.

In the case of `COC(=O)COc1ccc(S(=O)(=O)N2CCCCCC2)cc1`, the “lipid storage change, negative = inhibition” value was 9.35% (inactive) and the cell number change is 19.9%.

For `COc1ccc(CCN2C(=O)/C(=C\c3ccco3)SC2=S)cc1OC`, the “lipid storage change, negative = inhibition” value was -6.07% (inactive) and the cell number change amounted to -20.3%.
